Inconclusive results are not listed. Active and inactive are the calls of the source. Calls follow the shape of the dose curve; as a rule, active = well fitted inhibition curve with a large enough effect; inconclusive = small, poorly fitted or top-dose-only effect; inactive = no such curve, though single readings can be large or run the other way.
Target: Luciferin 4-monooxygenase (Photinus pyralis) (UniProt P08659)
Experiment: FLuc inhibitory activity for the follow-up compounds in a biochemical assay with an in-house formulation of detection reagent
Details: purified FLuc, luminescence; series mostly up to 25.6 µM; activity change, negative = inhibition: at the top concentration
From the text: NCGC Assay Overview: Firefly (Photinus pyralis) luciferase is one of the most commonly used transcriptional reporters. It is considered one of the more dynamically responsive reporters - that is, responsive to changes in reporter transcription - as it requires no post-translational modifications and is enzymatically active directly after protein synthesis (Wood, 1998). With no endogenous expression in mammalian cells and without the requirement of external excitation, it offers very little background signal, thus generally providing excellent signal to background for most assays. Previous profiling work to determine the prevalence of compounds that affect FLuc enzymatic activity (PubChem AID 411) identified that ~3% of the MLSMR library (then at ~72K) inhibited FLuc (Auld et al., 2008). […] Of the compounds identified in this profile that inhibited FLuc, 151 compounds were selected for further analysis, in an effort to better understand their mode of inhibiting FLuc. The assay described here was to determine the activity of the compounds in a FLuc assay that used an in-house formulation of detection reagent.
NCGC Assay Protocol Summary: Reagents: 300mM Tris-HCl, 300mM Trizma base, 300mM MgCl, 1% Triton-X100, 5mM DTT, 500uM Coenzyme A trilithium salt (Sigma #C3019),450uM ATP (Sigma #A7699), 1mM D-luciferin sodium salt monohydrate (Biosynth #L8240); 10nM P. pyralis luciferase (Sigma #L9506) Control compounds used were two known firefly luciferase inhibitors (3-(5-(3-chlorophenyl)-1,2,4-oxadiazol-3-yl)benzoic acid and 5-(2-fluorophenyl)-3-phenyl-1,2,4-oxadiazole), and DMSO. Assay Summary: Six microliters of buffer containing firefly luciferase (final concentrations: 50mM Tris acetate, 10nM P. pyralis luciferase) are dispensed into each well of a Greiner white, solid-bottom 1536-well format plate using a flying reagent dispenser (FRD). These assay plates were then treated with 23nL of compound or DMSO using a Kalypsys pin tool, which allows for delivery of a 12-point intraplate titration of each compound to the assay plate (quantitative HTS), with final compound concentrations ranging from approximately ~25uM to 0.1nM. Three microliters of 3X in-house detection reagent was then delivered by FRD to each well (final concentrations in assay: 300mM Tris-HCl, 300mM Trizma base, 300mM MgCl, 1% Triton-X100, 5mM DTT, 500uM Coenzyme A trilithium salt, 450uM ATP, 1mM D-luciferin sodium salt monohydrate). Luciferase activity was then measured using a ViewLux CCD imager (PerkinElmer), with an average exposure time of 2-30 seconds (2X binning, medium/high gain).

Chain of Luciferin 4-monooxygenase (Photinus pyralis) (P08659 whole entry, looked up): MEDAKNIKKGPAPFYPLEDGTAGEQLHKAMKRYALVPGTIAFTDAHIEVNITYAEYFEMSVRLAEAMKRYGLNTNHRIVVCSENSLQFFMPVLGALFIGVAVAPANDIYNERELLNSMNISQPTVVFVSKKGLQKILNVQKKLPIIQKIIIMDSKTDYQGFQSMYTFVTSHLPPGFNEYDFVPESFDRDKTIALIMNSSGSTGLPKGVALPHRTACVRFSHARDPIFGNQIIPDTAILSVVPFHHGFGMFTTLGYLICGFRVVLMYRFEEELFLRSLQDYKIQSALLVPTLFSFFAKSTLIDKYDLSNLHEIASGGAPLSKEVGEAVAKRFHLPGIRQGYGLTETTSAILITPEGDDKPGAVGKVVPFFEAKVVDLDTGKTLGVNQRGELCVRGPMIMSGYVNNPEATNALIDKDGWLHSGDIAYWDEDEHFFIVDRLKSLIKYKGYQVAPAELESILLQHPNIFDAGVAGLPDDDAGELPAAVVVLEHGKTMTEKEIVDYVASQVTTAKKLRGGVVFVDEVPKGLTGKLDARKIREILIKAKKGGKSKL

Activity change, negative = inhibition, inactive:
COc1cc(OC)cc(C(=O)Nc2ccccc2-c2nc3ccccc3s2)c1 -6.18%, Cc1ccccc1C(=O)Nc1cccc(C(=O)Nc2ccccc2C(=O)O)c1 -7.54%, O=C(Nc1ccccc1C(=O)Nc1ccccc1C(=O)O)c1ccccc1 -4.17%, O=C(O)c1cccc(NC(=O)c2cccc(NC(=O)C3CCCO3)c2)c1 (stereo not given) -14.9%, Cc1ccc(C(=O)Nc2cccc(C(=O)O)c2)cc1S(=O)(=O)N1CCCCC1 -17.8%, O=C(O)c1cccc(NC(=O)c2cccc(S(=O)(=O)N3CCCCC3)c2)c1 -2.55%, CCCC(=O)Nc1nc2ccc(OCC)cc2s1 -37.4%, O=C(Cc1ccccc1)Nc1ccccc1C(=O)Nc1ccc(C(=O)O)cc1 -19.1%, COc1ccc(C(=O)Nc2ccccc2C(=O)Nc2ccccc2C(=O)O)cc1 -25.8%, O=C(Nc1ccccc1C(=O)O)c1ccccc1 -24%, CCOc1ccc2nc(NC(=O)Cc3cccs3)sc2c1 -13.3%, COc1cc(OC)cc(-c2nc3ccccc3s2)c1 -24%, Cc1ccc(S(=O)(=O)N2CCOCC2)cc1C(=O)Nc1ccccc1C(=O)O -0.566%, Cc1ccc(C(=O)Nc2cccc(C(=O)O)c2)cc1S(=O)(=O)N1CCOCC1 -8.83%, O=C(O)c1ccc(NC(=O)c2cccc(C(=O)Nc3ccc(C(=O)O)cc3)c2)cc1 -13.4%, CCOC(=O)N1CCN(CC(=O)Nc2nc3ccc(OC)cc3s2)CC1 3.07%, Cc1ccc(NS(=O)(=O)c2ccc(Cl)c(C(=O)Nc3cccc(C(=O)O)c3)c2)cc1 -3.21%, O=C(O)c1cccc(NC(=O)c2cccc(S(=O)(=O)N3CCc4ccccc4C3)c2)c1 -8.2%, O=C(O)c1ccc(NC(=O)c2ccccc2NC(=O)c2ccccc2Br)cc1 -14%, Cc1c(NC(=O)c2cccs2)cccc1-c1nc2ccccc2s1 -9.6%, O=C(Nc1ccccc1C(=O)O)c1cccc(S(=O)(=O)N2CCCC2)c1 -18.7%, Cc1cccc(C(=O)Nc2ccccc2C(=O)Nc2ccc(C(=O)O)cc2)c1 -43.7%, O=C(Nc1ccccc1C(=O)O)c1cccc(NC(=O)c2ccccc2Br)c1 -2.39%, Cn1c(N/N=C/c2cc3ccccc3nc2Cl)nc2ccccc21 -15.9%, O=C(Nc1ccccc1C(=O)O)c1cc(S(=O)(=O)NCc2ccccc2)ccc1Cl -17.5%, O=C(O)c1cccc(NC(=O)c2ccc(Cl)c(S(=O)(=O)N3CCCCCC3)c2)c1 -13.5%, COc1ccc(Br)cc1C(=O)Nc1ccc(C(=O)O)cc1 -16.9%, COc1ccc2nc(NC(=O)C3CCN(S(=O)(=O)c4cccnc4)CC3)sc2c1 26.7%, O=C(Nc1ccccc1C(=O)O)c1cccc(NC(=O)c2ccco2)c1 -15.2%, CN(C)S(=O)(=O)c1ccc(C(=O)Nc2ccccc2C(=O)O)cc1 -6.75%

Potency, active:
COc1ccc(-c2nc3ccccc3s2)cc1O 2.46 µM, Cc1ccc(C(=O)Nc2cccc(C(=O)O)c2)cc1 13.8 µM, Nc1cccc(-c2nc3ccc(N)cc3s2)c1 3.9 µM, CCOc1ccc2nc(NC(=O)c3ccccc3)sc2c1 6.19 µM, COc1ccc2nc(NC(=O)c3ccc([N+](=O)[O-])o3)sc2c1 9.8 µM, Cc1ccc(C(=O)O/N=C(\N)c2ccccn2)c(Cl)c1 0.0619 µM, CCOc1ccc2nc(NC(=O)c3ccoc3C)sc2c1 4.91 µM, COc1ccc2nc(NC(=O)CCc3nc(-c4ccccc4F)no3)sc2c1 6.94 µM, COc1cccc(-c2nc3ccccc3s2)c1 7.79 µM, Nc1ccc(-c2nc3ccc(N)cc3s2)cc1 4.91 µM
